High-throughput results: PubChem BioAssay, National Center for Advancing Translational Sciences (NCATS)
CHX counter – Cycloheximide Counterscreen for Small Molecule Inhibitors of Shiga Toxin; cell reporter, cycloheximide protein synthesis inhibition counterscreen; max response, %; 12% of 300,000 active; AID 2314, 2010; in the data active = max response mostly above about 13%, no sharp cut-off; inactive = mostly below about 14%; also: read at 38.3 µM for the half of the compounds with a filed dose
Pf growth 48h – Primary qHTS for delayed death inhibitors of the malarial parasite plastid, 48 hour incubation | P. falciparum luciferase growth in erythrocytes, 48 h | Potency, µM (titrated, usually from 28.7 µM), most hits filed as inhibitors | 5.9% of 310,000 active
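A one-generation exposure of luciferase-tagged malaria parasites in RPMI 1640/Albumax erythrocyte culture, 37 C and 5% CO2. Inhibition is inferred from decreased luminescence after adding detection reagent.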
NS1 function inh – qHTS Assay for Inhibitors of Influenza NS1 Protein Function; AID 2326, 2010; Potency, µM (series often up to 46.1 µM); 0.4% of 270,000 active; calls by dose curve; also: actives are rising curves; nearly all actives have a fitted effect of over 50% in size
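OD600 was taken as the measure of yeast growth restored by compound in an NS1-expressing S. cerevisiae strain. Cells had been washed out of glucose medium and diluted 1:100 into galactose -URA medium, pH 6.0.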
Shiga toxin inh – A qHTS for Small Molecule Inhibitors of Shiga Toxin. Vero cells, Shiga toxin protein synthesis inhibition reporter. 9.2% of 290,000 active. inhibition, % at 38.7 µM; in the data active = inhibition mostly above about 28%, no sharp cut-off; inactive = mostly below about 43%
Pf growth 96h – Primary qHTS for delayed death inhibitors of the malarial parasite plastid, 96 hour incubation; Potency, µM (doses to about 28.7 µM), usual class: inhibitors; 6.9% of 320,000 active; P. falciparum luciferase reporter growth, 96 h
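Plates of compound plus infected erythrocytes (2% hematocrit, 0.05% parasitemia final) incubate 96 hours, 37 C, 5% CO2. Detection reagent added; reduced luminescence from the parasites' luciferase reporter flags inhibition.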
Numbers stand for hits; i = inactive; ? = inconclusive; nt = not tested or not shown; + = active, no number; [ ] = another dose, or the depositor's remark. Compounds with a hit are over-represented: about 21% of the library has one in this group of screens. Unless noted, calls follow the shape of the dose curve; as a rule, active = well fitted inhibition curve with a large enough effect; inconclusive = small, poorly fitted or top-dose-only effect, or another doubt; inactive = no such curve, though single readings can be large or run the other way.

SMILES | CHX counter | Pf growth 48h | NS1 function inh | Shiga toxin inh | Pf growth 96h
CSc1ccc(-c2c(C#N)c(N)nc3c2CCCC3)cc1 | i | i | i | i | 2.62µM
N=C1S/C(=C\c2ccc(-c3cccc(Cl)c3)o2)C(=O)N1c1nccs1 | i | 4.65µM | i | i | ?
CCOc1cccc2cc(C(=O)N3CC(C)OC(C)C3)c(=O)oc12 (stereo not given) | i | i | i | i | 6.6µM
COc1ccc(NC(=O)Nc2cccc3ccccc23)c(OC)c1 | i | i | i | i | ?
Cc1cccc(-n2ncc3c(N4CCOCC4)ncnc32)c1 | 15 | i | i | i | i
CC(C)NC(=O)N1CCCN(c2nc3ccc(Cl)cc3s2)CC1 | 32.3 | i | i | i | i
Cc1ccc(CC2C(=O)N(c3ccc(C)cc3)C(=O)C2C)cc1 (stereo not given) | 47 | i | nt | 80 | i
CC(C)c1nc2ccc(NC(=O)C34CC5CC(CC(C5)C3)C4)cc2[nH]1 | 20.4 | nt | i | i | ?
Cc1csc(NC(=O)c2ccc3c(c2)OCO3)n1 | 30.8 | i | i | 71.2 | i
CCCCc1ccc(NC(=O)C(=O)NCCN2CCN(Cc3ccc([N+](=O)[O-])cc3)CC2)cc1 | i | ? | nt | i | ?
Cc1c(Cl)cccc1NC(=O)N1CCCN(c2nc(-c3ccccc3)ns2)CC1 | i | i | ? | i | ?
O=C(c1ccccc1)c1cc2c(cc1[N+](=O)[O-])OCCO2 | 12 | i | i | i | i
CCOC(=O)NC(=O)COC(=O)c1ccc(O)cc1 | i | i | i | i | i
COc1ccc2[nH]cc(CCNC(=O)C3CCCCC3)c2c1 | i | i | ? | i | ?
CC(=O)C1=C(O)C(=O)N(CCCN2CCOCC2)C1c1ccccc1[N+](=O)[O-] (stereo not given) | 35 | i | i | 105 | i
O=C(Nc1ccccn1)c1ccc(Cl)c([N+](=O)[O-])c1 | 20 | i | i | 64 | i
COc1ccc(C/C(C)=N\NC(=O)c2cn(C)c3ccccc23)cc1OC | i | i | i | i | i
CCc1ccc2[nH]c(=O)c(CN(CCN(CC)CC)C(=O)Nc3ccccc3OC)cc2c1 | i | 15µM | i | i | i
CCC(=O)Nc1c(-c2ccc(Cl)cc2)c(=O)c2ccccc2n1C | i | i | i | i | i
CC1=NN(C(N)=S)C(=O)C1N=Nc1c(Br)cc(Br)cc1Br (stereo not given) | i | i | i | nt | i
Cc1csc(NC(=O)c2ccc(COc3ccccc3)o2)n1 | 48.8 | i | i | 89.6 | i
O=C(Cn1c(-c2ccccc2)noc1=O)Nc1ccc(N2CCCCCC2)cc1 | i | ? | i | i | i
CN(C)c1ccc(Nc2nc(N)c([N+](=O)[O-])c(N3CCOCC3)n2)cc1 | i | ? | i | i | 10µM
CCOc1ccccc1NC(=O)c1cc(C(=O)c2cc(OC)ccc2O)coc1=N | i | 4.65µM | i | i | 2.33µM
CCOc1cccc(/C=N/N2C(C)CCCC2C)c1O (stereo not given) | 30 | i | i | i | i
SMILES | CHX counter | Pf growth 48h | NS1 function inh | Shiga toxin inh | Pf growth 96h
CC(C)(C)c1ccc(C(=O)Nc2cccc(-n3cnnn3)c2)cc1 | 24 | i | i | 34 | ?
Clc1ccc(OCCn2cnc3ccccc32)cc1 | i | ? | i | i | nt
COC(=O)c1ccc(-n2nnnc2SCc2ccccc2OC)cc1 | i | i | i | i | i
COc1cc2ccc(=O)oc2c(O)c1OCC=C(C)C | i | i | i | 85 | i
COc1ccc(OC)c(NC(=O)CCCNC(=O)c2ccc(Cl)cc2)c1 | i | i | i | i | i
Cc1ccc(N2CCN(C(=O)c3cc(COc4c(C)cccc4C)on3)CC2)c(C)c1 | i | i | ? | i | i
O=C(COc1ccc(/C=N/NC(=O)c2ccccc2O)cc1)Nc1ccc([N+](=O)[O-])cc1 | i | i | i | i | 11.7µM
COc1ccccc1CNCC(=O)Nc1ccc(N(C)C)cc1 | 50.0 | i | i | 110.8 | i
COc1ccc2cnnc(SCC(=O)Nc3ccccc3)c2c1OC | i | i | i | i | i
Clc1ccc(OCc2nc(-c3ccccn3)n[nH]2)cc1 | 40 | i | i | 21 | nt
c1ccc(Cc2ccc(OCCn3cncn3)cc2)cc1 | i | i | i | i | nt
Cc1cccc(C)c1NC(=O)CS(=O)CC(=O)Nc1ccc(N2CCOCC2)cc1 (stereo not given) | i | i | i | i | i
CCOC(=O)c1c(NC(=S)Nc2ccccc2)sc(C)c1C | i | i | i | i | i
CCC(C)(C)NC(=O)C(c1cccn1C)N(Cc1ccccc1)C(=O)Cn1nnc2ccccc21 (stereo not given) | i | i | i | i | i
OC(CN1CCC(Cc2ccccc2)CC1)c1ccccc1 (stereo not given) | i | ? | i | i | ?
COc1ccc(NS(=O)(=O)c2cc(NC(=O)c3cccc(OCc4c(C)noc4C)c3)ccc2OC)cc1 | i | 9.3µM | ? | i | 6.6µM
Cc1ccc(C(=O)N/C(=C\c2ccccc2)C(=O)OCc2ccccc2)cc1 | 45 | i | i | 71 | i
Cc1ccc(-c2cc(C(=O)N3CCN(C(=O)c4ccco4)CC3)[nH]n2)cc1C | i | i | i | i | i
NC(=O)Cn1nnc(-c2ccc(CN3CCCCC3)cc2)n1 | i | i | i | i | ?
CC(=NC(C)C)C1=C(O)C(C)OC1=O (stereo not given) | i | i | i | i | i
CCN(CC(=O)NC1CCCCCC1)S(=O)(=O)c1ccccc1 | i | i | i | i | nt
C#CCNC(=O)/C=C/c1ccc(OC)cc1 | 40 | i | i | 59 | i
CC(=O)N1N=C(c2ccc(C)cc2)OC1c1ccc(C)cc1 (stereo not given) | 22.2 | nt | i | i | i
COC(=O)CSc1nnc(-c2ccccc2OC)o1 | i | i | i | i | nt
Cc1cc(NC(=O)CN2C(=O)NC3(CCCCC3)C2=O)ccc1N1CCCC1 | nt | ? | nt | nt | i
SMILES | CHX counter | Pf growth 48h | NS1 function inh | Shiga toxin inh | Pf growth 96h
CC1CCCCC1NC(=O)/C(C#N)=C/c1ccc(F)c(F)c1 (stereo not given) | i | 11.7µM | i | i | ?
CCN(CC)C(=O)c1cnn(-c2ccccc2)c1NC(=O)c1ccco1 | i | nt | i | i | i
O=C(CCn1cnc2ccccc21)N=Nc1c(O)[nH]c2ccccc12 | i | i | i | i | i
COc1ccc(Nc2c3c(nc4ccccc24)CCC3)c(OC)c1 | i | ? | i | i | i
C=CCn1c(SCn2nnc3ccccc3c2=O)nc2scc(-c3cccs3)c2c1=O | i | i | ? | i | 2.94µM
CCn1c(-c2ccccc2)c(C(=O)CC#N)c2ccccc21 | i | ? | i | i | ?
NC(=S)N/N=C/c1ccccc1O | i | 0.33µM | i | i | 1µM
CNC(=O)C(=O)Nc1nc(C23CC4CC(CC(C4)C2)C3)cs1 | 15.7 | i | i | i | ?
Cc1c(NC(=O)c2cc3c(s2)-c2ccccc2OC3)cccc1[N+](=O)[O-] | 15.7 | i | i | i | i
